Source: the supplement of paper PMC5499739
Over roughly 16,000 sequences, “Z-score” has its median near -0.37; the highest 2% begin near 3.2. The list comes from a sample in which the highest values are over-represented; it also holds similar and randomly drawn sequences.

These sequences were tested on RBM10 RRM1-ZnF (GST-tagged construct) (assay: RNAcompete 7-mer binding Z-score; higher = stronger binding preference).
Experimental: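 RNAcompete: 20 pmol GST-tagged RBM10 RNA-binding constructs were incubated with a designed RNA pool of about 241,000 sequences up to 41 nt (1.5 nmol) on glutathione beads for 30 min at 4 °C and washed. Bound RNAs were identified by microarray hybridisation. Each RNA 7-mer is scored by a one-sided Z-score of its enrichment, computed over probes that contain the 7-mer within longer pool sequences.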

Sequence | RNAcompete 7-mer binding Z-score
GGGUGGG | 4.82
GUGGGGA | 4.7
GCCGUUA | -0.607
AUGGGGG | 4.12
GAAUGGC | 1.27
UACGUGU | -0.318
CAAGGGU | 2.65
GUGUGGA | 2.98
UGGAGGC | 1.96
GCAGGAA | 1.77
CGCUAUC | -0.668
AAAGGAA | 3.32
CACAACA | -0.363
GGGAUGC | 3.06
UGCCUCC | -0.506
AGUAGGA | 2.8
ACGAGGU | 0.959
UAAGGGC | 1.49
GCGGUUG | 1.42
GGGGUAC | 2.57
UGGUGAA | 1.71
GAAGGGA | 4.52
UAGUGGA | 1.54
GUCCAGA | -0.474

Sequence | RNAcompete 7-mer binding Z-score
CCUACCU | -0.766
AUGCGAG | 0.569
GGUGUGU | 1.7
AGAAGGG | 3.86
GAGGACC | 0.235
GACGGGG | 3.13
CAUGGAA | 1.1
GAAUCGG | 1.41
CGGUGGU | 1.64
CGUGAUC | -0.704
UGACUCA | -0.48
AGGAGGA | 2.25
GGUGGUG | 3.56
GAGGUGG | 3.35
CCGACGC | -0.477
AGGGGAG | 2.9
CGACGGG | 1.62
CUGUUCU | -0.847
GUAGUUC | -0.243
CUCGUGC | -0.789
AUUGGUG | 2.27
UGAAGCG | 0.608
UCUGGGG | 1.39
UGGGUGG | 4.14

Sequence | RNAcompete 7-mer binding Z-score
AGGGGCG | 2.28
GAUGGAC | 1.78
GGGGACG | 2.55
AGCGGAU | 3.22
GGAAAAA | 1.86
UAAGGGU | 3.44
UGGGCUG | 1.83
CAGUGGA | 1.38
CAUGGGG | 2.42
UGGGCGG | 3.38
CAAGGUG | 1.76
GAGAAGA | 1.22
UUGGGAC | 1.58
ACUAUCU | -0.759
CAGGAAA | 0.94
CCACUAC | -0.623
AAACCAC | -0.519
CUGAAGG | 1.22
CGCGCCA | -0.337
AUGUGGA | 2.27
CGAUUGG | 0.949
CGUAGGG | 1.94
GUAGAGG | 3.56
GUCCAUA | -0.623

Sequence | RNAcompete 7-mer binding Z-score
CGGGUAA | 1.89
AUGGGAG | 3.64
AAGGGGU | 4.48
GCAUUCA | -0.396
AUGUCCG | -0.626
ACAGGGC | 1.84
AGGUGUA | 1.74
AGGGAGU | 2.96
CUUACAC | -0.841
GGGGAUC | 2.29
UGUUCUC | -0.746
CGGGGAG | 2.57
UUGGGGC | 1.95
GUGUAAA | 0.618
UGGGUGA | 3.38
AACCGCG | -0.353
CGCUUAU | -0.649
UUUUCAU | -0.727
ACUUGCU | -0.74
UGGUGUG | 2.77
AGGGGGU | 3.09
GGAUUGG | 3.79
UGGCUAG | 0.391
GGCAGUC | 0.28

Sequence | RNAcompete 7-mer binding Z-score
GCUGAAG | 0.699
GAGAGGG | 2.7
GCGUAGG | 1.78
UAAAUAU | -0.425
GGGUGCA | 2.74
CACAAAA | -0.581
AGAAGCU | -0.48
CGGAAAA | 0.654
CGUGGGG | 3.65
AUCCCGG | -0.513
UCUCUUG | -0.714
CUAGCGA | -0.347
UCCGGCG | -0.275
GUUGGAA | 1.84
GAGCGAG | 3.42
CAUGAGG | 1.03
UGUGGUU | 1.84
UUGAACG | -0.139
CACGGGA | 1.5
UCUGGUA | -0.435
ACAGGGU | 2.94
CGGGUUG | 2.79
GAACGGC | 0.693
CCUCUUA | -0.85

Sequence | RNAcompete 7-mer binding Z-score
GGGCGGG | 3.66
UAUUGGC | -0.201
AUGGGCA | 2.11
GAACGGG | 4.25
UGGAAGU | 1.79
GUCCGGU | 0.082
GGGGCGG | 2.7
UGGACGG | 3.09
AAGUGGG | 3.73
CGGAUGG | 2.38
CCAUCUG | -0.772
GGAUGGU | 3.9
UGUGGAA | 2
CGGGUGC | 1.85
GACCAUU | -0.915
CCAUGGU | 0.254
AGGGUUA | 3.55
UGGAGGG | 4.07
CGUGGUG | 1.52
CUGGGCC | -0.0285
AUGGACG | 2.69
GGGCUAU | 0.849
CAUGGGA | 1.95
CGGUAAG | 1.26

Sequence | RNAcompete 7-mer binding Z-score
CGAACGG | 1.21
UAGGUCC | -0.165
GUUUUGG | 1.15
GGGCGAG | 3.37
UGUGGGU | 3.46
UGUCUCG | -0.649
CGGCGGG | 2.07
UGCGGGG | 3.26
CAAAGGG | 2.23
CUACAUG | -0.591
AUGGAGG | 4.22
GGGGAUA | 3.45
GGUGGAG | 4.02
GGAGCGG | 4.52
GUUCUGU | -0.431
UAUACUC | -0.769
GUAAGGC | 1.67
CGGAGCG | 1.23
GAGGGGA | 3.62
AGGAAUA | 0.881
ACAGGGG | 3.33
GCAAGGA | 2.4
CAUCUCA | -0.798
ACGUCAU | -0.513

Sequence | RNAcompete 7-mer binding Z-score
AAGUGGA | 3.31
AGGGAAU | 3.05
CCACUCU | -0.711
UUUAUGG | 0.303
AGGGUGG | 4.42
AUCGGCC | -0.62
UUGCACU | -0.639
GAAAGGU | 4.51
UCGCACU | -0.565
GAGGAGA | 1.69
AUCUACA | -0.568
CACGGGU | 1.99
AGUGUGG | 2.95
CUGGCGG | 0.508
AAUGGGG | 4.2
CGGGGUA | 3.2
AUUUUCG | -0.87
AAAAUAU | -0.324
GCGGUUA | 1.32
GAUAGUC | -0.279
